Experimental data reported in PubChem BioAssay AID1778 (Sanford-Burnham Center for Chemical Genomics, 2009).
Screen size: about 290,000 compounds; about 260 (0.09%) were called active. The sample holds actives, similar compounds and a random draw of the others, so the mix is not that of the screen. Entries with a potency or affinity are not part of this list. Unmarked numbers belong to inactive results. Cut-off read from the data, not from the text of the source: active = inhibition above about 50%; inactive = the rest.

target: Kappa-type opioid receptor (Homo sapiens) (UniProt P41145); experiment: KOR antagonists, beta-arrestin recruitment, cell-based, luminescence, uHTS (AID 1778); conditions: antagonist mode, hits give high values; at 10 µM unless noted
Sequence (P41145 whole entry, looked up): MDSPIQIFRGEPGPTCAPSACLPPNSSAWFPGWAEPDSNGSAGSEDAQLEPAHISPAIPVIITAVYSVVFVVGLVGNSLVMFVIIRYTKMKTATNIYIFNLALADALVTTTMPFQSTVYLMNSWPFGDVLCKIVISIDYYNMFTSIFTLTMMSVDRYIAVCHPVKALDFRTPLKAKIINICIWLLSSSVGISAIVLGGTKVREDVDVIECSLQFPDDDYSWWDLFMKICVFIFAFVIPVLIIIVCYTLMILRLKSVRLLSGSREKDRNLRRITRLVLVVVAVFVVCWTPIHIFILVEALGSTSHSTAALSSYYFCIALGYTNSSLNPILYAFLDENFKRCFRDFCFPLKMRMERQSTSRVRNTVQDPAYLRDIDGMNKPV

Structure (SMILES)	inhibition
O=C(NC1CC2CCCC(C1)N2Cc1ccccc1)c1cccc(Cl)c1 (centres undefined)	13.7% [at 20 µM]
Cc1ccccc1Cn1cc(NC(=O)CCCn2nc([N+](=O)[O-])cc2C)cn1	16.3%
Cc1cn(-c2cc(C(=O)Nc3ccc(C)c(NC(=O)C(=O)c4c[nH]c5ccccc45)c3)cc(C(F)(F)F)c2)cn1	0.6%
O=C(O)CNc1nc(-c2ccccc2)c2cc([N+](=O)[O-])ccc2n1	4.1%
S=C(NCCCc1ccccc1)NCc1ccccc1	7.2%
Cc1nn(-c2ccc(N3CCCCC3)nn2)c(C)c1CCC(=O)Nc1ccc(F)c(F)c1	-31.5%
O=C(Oc1ccc(Cl)c2cccnc12)c1ccco1	6.4%
O=C(NC1CC2CCCC(C1)N2Cc1ccccc1)c1ccc([N+](=O)[O-])cc1 (centres undefined)	29.6% [at 20 µM]
C/C(=N\NC(=O)c1ccc2c(c1)OCO2)c1cccnc1	14.6%
CCCNC(=S)N1CCN(c2nc(-c3ccc(C)cc3)cs2)CC1	-15.3% [at 20 µM]
COCCn1c(=N)c(S(=O)(=O)c2ccc(F)cc2)cc2c(=O)n3cccc(C)c3nc21	-2.3%
COc1cc(CNS(=O)(=O)c2ccc3c(c2)CC(C)N3C(=O)C2CCC2)cc(OC)c1OC (centres undefined)	-10.7%
Oc1ccc2ccccc2c1N=Nc1nccs1	109% (active)
C=CCN1C(=O)C(CC(=O)O)SC1=Nc1ccc(C(=O)O)cc1 (centres undefined)	5.3%
Cc1ccc(C(=O)Nc2nnc(-c3ccco3)o2)cc1C	40.8%
CCOc1ccc(N2CC(C(=O)Nc3ccncc3)CC2=O)cc1 (centres undefined)	15.6%
COc1cccc(C(=O)Oc2cc(C)[nH]c(=O)c2[N+](=O)[O-])c1OC	6.3%
COc1ccc(C(c2nnnn2C2CCCC2)N2CCC(C)CC2)cc1 (centres undefined)	-3%
COc1ccc(C)cc1NC(=O)C(Sc1nnc(Nc2cc(C)ccc2OC)s1)c1ccccc1 (centres undefined)	-5.6%
O=C(Nc1ccc(N2CCOCC2)c([N+](=O)[O-])c1)c1ccco1	11.4%

Structure (SMILES)	inhibition
CCCC(=O)OCCNc1cc(Sc2nc3ccccc3[nH]2)c2nonc2c1[N+](=O)[O-]	49.9%
Cc1ccc(-c2nc(N/N=C/c3ccncc3)c3ccccc3n2)cc1	2.4%
Cc1cc(C)n2nc(SCC(=O)NC3CCCCC3)nc2n1	-29.2%
CN1N=C(C(=O)N2CCc3c([nH]c4ccccc34)C2c2ccccc2Cl)CCC1=O (centres undefined)	-7%
O=S(=O)(Nc1cccc2cccnc12)c1ccccc1	99.6% (active)
CC1=NN(c2ccccc2)C(=O)/C1=C/C=C/c1ccccc1	-38.6%
O=C(O)c1ccc(Nc2cc(Cl)c3nonc3c2[N+](=O)[O-])cc1	27.4%
COc1ccc(N2CCN(CCCNC(=O)C(=O)c3c(C)[nH]c4ccccc34)CC2)cc1	15.4%
COc1cc(/C=N/n2nnnc2N)ccc1OC(C)C	26.9%
CCN(CCCNC(=O)C1CCN(S(=O)(=O)CC)CC1)c1ccccc1	17.3%
COc1ccccc1N1CCN(Cc2cc3c(cc2Br)OCCO3)CC1	-44.1%
O=C(CSC1=NC(=O)C(c2ccccc2)C(=O)N1)Nc1cccc(Cl)c1 (centres undefined)	-48.8%
CC(=O)/C(=N\Nc1cccc(Cl)c1)Sc1cccc2cccnc12	9.1%
O=S(=O)(c1cccc2cccnc12)N1CCCCC1	2.6%
Cn1c(CNC(=O)c2ccccc2F)nnc1SCC(=O)NCc1ccccc1	-10.1%
COc1ccc(-n2nc3c(N)n[nH]c3cc2=O)cc1	-30.3% [at 20 µM]
CCC(C(=O)NCc1cccs1)n1nc(C)n2c(cc3occc32)c1=O (centres undefined)	-9.9%
C/C(=N\Nc1nc2ccccc2[nH]1)c1ccc(Cl)s1	20.9%
CN(CC(=O)NCCc1ccccc1)S(=O)(=O)c1cccc2nsnc12	-1.3%
Cc1c(Cl)cccc1NC(=S)N1CCCN(Cc2ccccc2F)C1	-15.1%

Structure (SMILES)	inhibition
O=C(OCn1ncc(Cl)c(Cl)c1=O)c1ccc(F)cc1	5.2%
COCCn1c(SCC(=O)N2CCCC2)nnc1-c1ccco1	10.6%
Cc1ccc(C)n1-n1c(C)nc2scc(-c3ccccc3)c2c1=O	-3.4%
CCOc1ccc(N=Nc2ccc(O)c3ncccc23)cc1	32%
COc1ccc(/C=C2\SC(=N)N(c3ccc(F)cc3)C2=O)cc1OC	-9.7%
C/C(=N\Nc1nc(-c2ccccn2)nc2ccccc12)c1ccc(F)cc1	31.6%
CC(=O)OCCCNc1cc(Sc2nc3ccccc3s2)c2nonc2c1[N+](=O)[O-]	-22.9%
N#C/C(=C\c1ccco1)C(=O)NCc1ccccc1	7.2%
S=c1sc2c(N3CCOCC3)ncnc2n1-c1ccccc1	-30.9%
CCCc1nc2sc3c(=O)[nH]cnc3c2c2c1CCCC2	-21.3%
CC(Oc1ccccc1)C(=O)Nc1nnc(S(=O)(=O)Nc2ccccc2)s1 (centres undefined)	-37.1% [at 20 µM]
C/C(=N\NC(=O)C(c1ccccc1)c1ccccc1)c1ccc(O)cc1	-26.8% [at 20 µM]
C=CCn1c(O)c(N=NC(=S)Nc2cccc(OC)c2)c2ccccc21	52.2% (active)
CC(C)Cc1nc2oc3c(Cl)ncnc3c2c2c1CCC2	32.2%
CCOCCCNC(=O)c1cc(=O)n(Cc2cccc(C)c2)c2ccccc12	3.1%
O=C(NNC1=Nc2ccccc2SC1)c1ccc(F)cc1	30.4%
O=C(/C=C/c1cccnc1)/C=C/c1cccnc1	57.9% (active)
COc1ccc(CNC(=O)C2CCN(S(=O)(=O)c3cccc4nonc34)CC2)cc1	-3.2%
Oc1ccc(N=Nc2ccc3c(c2)OCCO3)c(O)c1	34.9%
